Assay results as given in PubChem BioAssay AID1159580 (chemical genetic matrix, 2015).
“And” between values parts separate entries of the source, which are not always exact repeats. Equal entries are not always repeated. The campaign covered roughly 5,500 compounds. About 2,000 (36%) were called active. Roughly 18% stayed inconclusive and do not appear here. Cut-off read from the data, not from the text of the source: active = normalized growth mostly below about 0.91 (no sharp cut-off); inconclusive = no clear call, values can overlap the other calls; inactive = mostly above about 0.92. This is one part of the list.

Experiment: chemical genetic growth profiling, strain panel (AID 1159580);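 note: tested at 20 µM; growth read once vehicle control cultures reached saturation at 30 °C; 1 = growth at the plate median or of vehicle wells; lower values mean less growth of the strain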
Details: S. cerevisiae deletion strains, growth OD

Measured: normalized growth

COc1c(O)cc2c(-c3ccccc3)cc(=O)oc2c1OC
active: locus YMR307W, strain GAS1, stronger effect = lower value 1.67 [resistant]
inactive: locus YAL021C, strain ccr4, stronger effect = lower value 0.994 | locus YAL026C, strain drs2, stronger effect = lower value 1.01 | locus YAL030W, strain snc1, stronger effect = lower value 0.992 | locus YBL061C, strain skt5, stronger effect = lower value 1.01 | locus YBR009C, strain hhf1, stronger effect = lower value 0.994 | locus YBR021W, strain FUR4, stronger effect = lower value 0.982 | locus YBR023C, strain chs3, stronger effect = lower value 0.994 | locus YBR171W, strain sec66, stronger effect = lower value 1.01 | locus YBR229C, strain ROT2, stronger effect = lower value 0.995 | locus YBR231C, strain swc5, stronger effect = lower value 1 | locus YBR279W, strain paf1, stronger effect = lower value 0.995 | locus YCL011C, strain gbp2, stronger effect = lower value 0.995 | locus YCL016C, strain dcc1, stronger effect = lower value 0.993 | locus YCL029C, strain bik1, stronger effect = lower value 0.964 | locus YCL061C, strain MRC1, stronger effect = lower value 0.994 | locus YCL069W, strain vba3, stronger effect = lower value 1.01 | locus YCR088W, strain abp1, stronger effect = lower value 0.995 | locus YDL005C, strain med2, stronger effect = lower value 0.99 | locus YDL035C, strain GPR1, stronger effect = lower value 1.05 | locus YDL040C, strain nat1, stronger effect = lower value 0.997 | locus YDL074C, strain BRE1, stronger effect = lower value 1.01 | locus YDL101C, strain DUN1, stronger effect = lower value 0.99 | locus YDL134C, strain PPH21, stronger effect = lower value 1.03 | locus YDL185W, strain tfp1, stronger effect = lower value 0.95 | locus YDL192W, strain arf1, stronger effect = lower value 0.988 | locus YDR001C, strain nth1, stronger effect = lower value 0.987 | locus YDR069C, strain doa4, stronger effect = lower value 1.02 | locus YDR101C, strain arx1, stronger effect = lower value 1.01 | locus YDR137W, strain rgp1, stronger effect = lower value 0.889 | locus YDR159W, strain sac3, stronger effect = lower value 0.999 | locus YDR162C, strain NBP2, stronger effect = lower value 1.01 | locus YDR195W, strain ref2 0.989 | locus YDR297W, strain sur2, stronger effect = lower value 1.02 | locus YDR318W, strain mcm21, stronger effect = lower value 0.973 | locus YDR334W, strain swr1, stronger effect = lower value 1 | locus YDR335W, strain msn5, stronger effect = lower value 0.995 | locus YDR388W, stronger effect = lower value 0.984 | locus YDR392W, strain spt3, stronger effect = lower value 0.848 | locus YDR502C, strain sam2, stronger effect = lower value 0.955 | locus YEL003W, strain gim4, stronger effect = lower value 1.02 | locus YEL037C, strain rad23, stronger effect = lower value 1 | locus YEL061C, strain CIN8 (second series), stronger effect = lower value 0.995 | locus YER015W, strain faa2, stronger effect = lower value 0.997 | locus YER016W, strain bim1, stronger effect = lower value 1 | locus YER110C, stronger effect = lower value 0.968 | locus YER111C, strain swi4, stronger effect = lower value 0.997 | locus YER155C, strain BEM2 (second series), stronger effect = lower value 1.02 | locus YER155C, strain BEM2, stronger effect = lower value 0.989 | locus YER167W, strain BCK2, stronger effect = lower value 0.988 | locus YFR010W, strain ubp6, stronger effect = lower value 1.02 | locus YGL078C, strain dbp3, stronger effect = lower value 1 | locus YGL086W, strain mad1, stronger effect = lower value 0.996 | locus YGL167C, strain pmr1, stronger effect = lower value 0.971 | locus YGL173C, strain kem1, stronger effect = lower value 1.01 | locus YGL227W, strain vid30, stronger effect = lower value 0.996 | locus YGL240W, strain doc1, stronger effect = lower value 1.02 | locus YGL248W, strain PDE1, stronger effect = lower value 1.02 | locus YGL253W, strain hxk2, stronger effect = lower value 1.02 | locus YGR135W, strain pre9, stronger effect = lower value 0.954 | locus YGR252W, strain gcn5, stronger effect = lower value 1.06 | locus YHR013C, strain ard1, stronger effect = lower value 0.978 | locus YHR027C, strain rpn1, stronger effect = lower value 0.987 | locus YHR030C, strain SLT2, stronger effect = lower value 0.993 and 1.06 | locus YHR079C, strain IRE1 (second series), stronger effect = lower value 0.959 | locus YHR079C, strain IRE1, stronger effect = lower value 1.05 | locus YHR094C, strain hxt1, stronger effect = lower value 0.983 | locus YHR129C, strain ARP1, stronger effect = lower value 1.01 | locus YHR142W, strain chs7, stronger effect = lower value 0.965 | locus YHR200W, strain rpn10, stronger effect = lower value 0.986 | locus YIL066C, strain RNR3, stronger effect = lower value 1 | locus YIL073C, strain SPO22, stronger effect = lower value 0.905 | locus YIL125W, strain kgd1, stronger effect = lower value 0.992 | locus YIR030C, strain dcg1, stronger effect = lower value 0.957 | locus YJL092W, strain hpr5, stronger effect = lower value 0.991 | locus YJL095W, strain BCK1 (second series), stronger effect = lower value 0.999 | locus YJL095W, strain BCK1, stronger effect = lower value 1.11 and 1.04 | locus YJL115W, strain asf1, stronger effect = lower value 0.995 | locus YJL129C, strain trk1, stronger effect = lower value 0.948 | locus YJL134W, strain LCB3, stronger effect = lower value 0.993 | locus YJL154C, strain vps35, stronger effect = lower value 0.985 | locus YJL164C, strain tpk1, stronger effect = lower value 0.974 | locus YJL166W, strain qcr8, stronger effect = lower value 0.999 | locus YJL168C, strain set2, stronger effect = lower value 0.965 | locus YJL187C, strain SWE1 (second series), stronger effect = lower value 1 | locus YJL187C, strain SWE1, stronger effect = lower value 0.989 | locus YJR043C, strain POL32, stronger effect = lower value 1.04 | locus YJR066W, strain TOR1, stronger effect = lower value 0.984 | locus YKL009W, strain mrt4, stronger effect = lower value 0.996 | locus YKL068W, stronger effect = lower value 0.985 | locus YKL085W, strain MDH1 (second series), stronger effect = lower value 0.973 | locus YKL085W, strain MDH1, stronger effect = lower value 0.973 | locus YKL160W, strain elf1, stronger effect = lower value 0.983 | locus YKL190W, strain CNB1, stronger effect = lower value 0.99 | locus YKR001C, strain vps1, stronger effect = lower value 0.946 | locus YKR026C, strain gcn3, stronger effect = lower value 1 | locus YKR091W, strain srl3, stronger effect = lower value 0.995 | locus YLL001W, strain dnm1, stronger effect = lower value 0.962 | locus YLL026W, stronger effect = lower value 1 | locus YLL041C, strain sdh2, stronger effect = lower value 0.998 | locus YLR027C, strain aat2, stronger effect = lower value 1 | locus YLR039C, strain RIC1, stronger effect = lower value 0.979 | locus YLR058C, strain SHM2, stronger effect = lower value 1.01 | locus YLR102C, strain apc9, stronger effect = lower value 0.983 | locus YLR113W, strain HOG1, stronger effect = lower value 1.03 | locus YLR221C, strain rsa3, stronger effect = lower value 1.04 | locus YLR258W, strain gsy2, stronger effect = lower value 1.01 | locus YLR262C, strain YPT6 (second series), stronger effect = lower value 0.878 | locus YLR268W, strain sec22, stronger effect = lower value 0.975 | locus YLR320W, strain mms22, stronger effect = lower value 1.02 | locus YLR330W, strain CHS5, stronger effect = lower value 0.985 | locus YLR342W, strain FKS1, stronger effect = lower value 1 | locus YLR357W, strain rsc2, stronger effect = lower value 0.95 | locus YLR370C, strain arc18, stronger effect = lower value 0.99 | locus YLR371W, strain rom2, stronger effect = lower value 0.97 | locus YLR384C, strain iki3, stronger effect = lower value 0.988 | locus YLR418C, strain cdc73, stronger effect = lower value 0.948 | locus YML016C, strain PPZ1, stronger effect = lower value 1 | locus YML032C, strain rad52, stronger effect = lower value 0.995 | locus YML120C, strain ndi1, stronger effect = lower value 0.966 | locus YML124C, strain tub3, stronger effect = lower value 0.971 | locus YMR058W, strain fet3, stronger effect = lower value 1.01 | locus YMR078C, strain ctf18, stronger effect = lower value 0.961 | locus YMR125W, strain sto1, stronger effect = lower value 0.973 | locus YMR129W, stronger effect = lower value 0.995 | locus YMR205C, strain PFK2, stronger effect = lower value 0.936 | locus YMR223W, strain ubp8, stronger effect = lower value 0.978 | locus YMR231W, strain pep5, stronger effect = lower value 0.995 | locus YMR263W, strain SAP30, stronger effect = lower value 0.989 | locus YNL067W, strain RPL9B, stronger effect = lower value 1.01 | locus YNL071W, strain lat1, stronger effect = lower value 0.993 | locus YNL128W, strain TEP1, stronger effect = lower value 1 | locus YNL153C, strain GIM3, stronger effect = lower value 1 | locus YNL183C, strain NPR1, stronger effect = lower value 0.994 | locus YNL209W, strain ssb2, stronger effect = lower value 0.991 | locus YNL233W, strain BNI4, stronger effect = lower value 1.01 | locus YNL248C, strain rpa49, stronger effect = lower value 1.03 | locus YNL250W, strain rad50, stronger effect = lower value 0.915 | locus YNL271C, strain bni1, stronger effect = lower value 0.973 | locus YNL298W, strain CLA4, stronger effect = lower value 1.01 | locus YNL307C, strain MCK1, stronger effect = lower value 0.95 | locus YNL322C, strain KRE1 (second series), stronger effect = lower value 0.982 | locus YNR049C, strain mso1, stronger effect = lower value 1.01 | locus YNR052C, strain pop2, stronger effect = lower value 0.99 | locus YOL012C, strain htz1 1.04 | locus YOL147C, strain pex11, stronger effect = lower value 0.968 | locus YOR001W, strain rrp6, stronger effect = lower value 1.02 | locus YOR061W, strain CKA2, stronger effect = lower value 1 | locus YOR069W, strain VPS5, stronger effect = lower value 0.994 | locus YOR070C, strain gyp1, stronger effect = lower value 0.999 | locus YOR080W, strain dia2, stronger effect = lower value 1.02 | locus YOR083W, strain WHI5, stronger effect = lower value 0.984 | locus YOR106W, strain vam3, stronger effect = lower value 0.967 | locus YOR136W, strain idh2, stronger effect = lower value 0.977 | locus YOR144C, strain elg1, stronger effect = lower value 0.989 | locus YOR184W, strain ser1, stronger effect = lower value 1.03 | locus YOR231W, strain MKK1, stronger effect = lower value 1.06 | locus YOR265W, strain rbl2, stronger effect = lower value 0.987 | locus YOR270C, strain vph1, stronger effect = lower value 1.01 | locus YOR290C, strain snf2, stronger effect = lower value 0.967 | locus YOR316C, strain cot1, stronger effect = lower value 0.962 | locus YPL051W, strain arl3, stronger effect = lower value 1.02 | locus YPL055C, strain LGE1, stronger effect = lower value 1.06 | locus YPL078C, strain atp4, stronger effect = lower value 0.969 | locus YPL106C, strain sse1, stronger effect = lower value 0.983 | locus YPL240C, strain hsp82, stronger effect = lower value 1 | locus YPL256C, strain CLN2, stronger effect = lower value 1.02 | locus YPR119W, strain clb2, stronger effect = lower value 0.947 | locus YPR141C, strain kar3, stronger effect = lower value 0.968 | locus YPR163C, strain tif3, stronger effect = lower value 0.98 | locus YPR167C, strain met16, stronger effect = lower value 0.968 | strain wtn01, stronger effect = lower value 0.991
